From PubChem BioAssay (NCATS)
Values joined by “and” are separate entries in the source; they are usually repeats but may differ in a detail not shown here. Equal entries are not always repeated. Records with an inconclusive call do not appear. Some compounds were tested as several samples or in several runs, with calls that do not always agree. Active and inactive are the calls of the source. Unless noted, the call rests on the fitted dose curve; in most records, active means well fitted curve in the direction sought with a large enough effect; inconclusive means small, poorly fitted or top-dose-only effect, or another doubt; inactive means no such curve, though single readings can be large; an effect the other way counts as inactive or inconclusive.

How the values were obtained:
[1] = Cellular Toxicity (caspase-3) Hek293 (AID 664); conditions: HEK293 caspase-3 activation; caspase-3 activation: at 92.2 µM (top of the series), DMSO = 0%, 100 µM tamoxifen = 100%;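 further: cells exposed to compound for 16 h at 37 °C before readout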; further: potency means the concentration at half of the fitted maximal effect
Summary of the method: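 Apoptosis readout: Caspase-Glo 3/7 signal in human HEK293 cells following 16-hour compound incubation. Responses scaled between DMSO baseline and 100 uM tamoxifen.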

[2] = Cellular Toxicity (caspase-3) NIH 3T3 (AID 666);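 further: caspase signal read after 16 h compound exposure; 0% = DMSO basal and 100% = 100 µM tamoxifen stimulation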
Summary of the method: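 Activity: caspase-3/7 induction, NIH 3T3 cells, 16 hr treatment at 37°C, luminescent Caspase-Glo detection; AC50 via Hill equation.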

[3] = biological target: Guanine nucleotide-binding protein G(i) subunit alpha-1 (Homo sapiens) (UniProt P63096); experiment: qHTS Assay for Inhibitors of RGS12 GoLoco Motif Activity (Green Fluorophore) (AID 879);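 further: 0% = labeled peptide with Gαi1 and full inhibition = labeled peptide alone without protein; negative values mean loss of peptide binding seen as reduced polarization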
Summary of the method: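 A drop in FITC polarization marked displacement of the FITC-tagged RGS12 GoLoco peptide (10 nM) from Gαi1 (50 nM). Compounds were incubated 10 min at room temperature in Tris pH 7.5 buffer containing 150 mM NaCl, 0.1 mM GDP and 0.05% NP40; unlabeled peptide titration served as control.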

[4] = Confirmation and Secondary Assay for Modulators of Hemoglobin Beta Chain Splicing at IVS2 654 locus (AID 910);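 further: per-well total GFP intensity by laser scanning cytometry after 2-day treatment; % of control where 0% means no effect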
Summary of the method: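 HeLa cells stably carrying EGFP interrupted by mutant beta-globin IVS2-654 intron (CMV-driven) were treated with compound for 2 days at 37C; corrected splicing was scored as total peak GFP intensity per well (488 nm excitation, 500-520 nm emission).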

[5] = qHTS Assay for Identification of Small Molecule Antagonists for Thrombopoietin (TPO) Signaling Pathway (AID 918); conditions: TPO-dependent cell signaling reporter, antagonist mode; further: potency means the concentration at half of the fitted maximal effect; nearly all actives have a fitted effect of over 60% in size
Summary of the method: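 Antagonist mode at EC50 TPO (26 pM) in IL-3-free medium; murine Ba/F3 cells with human TPO receptor and GPIIb-promoter luciferase, 24 hrs at 37 C before luminescent detection.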

[6] = Confirmation and Secondary Assay for Modulators of Hemoglobin Beta Chain Splicing at IVS2 705 locus (AID 930);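 further: HeLa cells stably expressing the EGFP-705 splicing reporter; GFP fluorescence per well restored by corrected splicing of the IVS2-705 intron in EGFP; % of control where 0% means no effect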
Summary of the method: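 Assay measures total GFP intensity per well in HeLa EGFP-705 cells after 2 days with compound; mis-splicing normally truncates EGFP, so fluorescence indicates corrected splicing.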

[7] = biological target: Pyruvate kinase (Leishmania mexicana) (UniProt Q27686); experiment: qHTS Validation Assay for Inhibitors of Leishmania Mexicana Pyruvate Kinase (AID 945);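 further: 0% = DMSO only neutral control wells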
Summary of the method: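 Pyruvate kinase activity of E451W LmPYK (0.2 nM) was followed as ATP output after 1 h at room temperature with 0.5 mM PEP and 0.1 mM ADP, detected by PKLight luminescence.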

[8] = Cellular Toxicity (caspase-3) N2a (AID 665); conditions: Potency: caspase-3 activation;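 further: compound exposure lasted 16 h at 37 °C before readout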; further: potency means the concentration at half of the fitted maximal effect
Summary of the method: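 Concentration-response qHTS: compound-induced caspase-3/7 luminescence in N2a cells (16 h, 37 °C), relative to DMSO and 10 uM staurosporine controls; AC50 obtained using the standard Hill equation.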

[9] = Cellular Toxicity (caspase-3) Renal Proximal Tubule (AID 667); conditions: Potency: caspase-3 activation;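 further: cells exposed to compound for 16 hours at 37 °C before detection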; further: potency means the concentration at half of the fitted maximal effect;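 on caspase-3 activation: 0% = DMSO basal and 100% = 10 µM staurosporine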
Summary of the method: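 Primary rat proximal tubule cells, 1000/well, 5 h plating at 37 °C, then compound 16 h at 37 °C. Caspase-Glo 3/7 reagent, 1 h RT, luminescence. Normalized to DMSO (basal) and 10 uM staurosporine (100%); Hill-fit AC50.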

[10] = Cell Viability - LYMP2-001 (AID 921); further: nearly all actives have a fitted effect of over 70% in size; further: potency means the concentration at half of the fitted maximal effect
Summary of the method: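 Human lymphoblastoid cells (Coriell), 2500 per well, were preincubated 5 hr at 37 C, then exposed to compounds in complete medium for 24 hr at 37 C. Cellular ATP was read by CellTiter-Glo luminescence; AC50 from Hill fits of concentration-response data.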

[11] = biological target: Cytochrome P450 2C9 (Homo sapiens) (UniProt P11712); experiment: qHTS Assay for Inhibitors and Substrates of Cytochrome P450 2C9 (AID 883); further: nearly all actives have a fitted effect of over 60% in size; further: potency means the concentration at half of the fitted maximal effect
Summary of the method: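 Human CYP2C9 (10nM) hydroxylated Luciferin-H (100uM, at its KM) to luciferin in 25mM KPO4. Compound was preincubated 10 min at 37C, then NADPH regeneration started a 60 min reaction at 37C. Luminescence was read after detection reagent, normalized to 57uM sulphaphenazole.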

[12] = biological target: Cytochrome P450 3A4 (Homo sapiens) (UniProt P08684); experiment: qHTS Assay for Activators of Cytochrome P450 3A4 (AID 885); further: nearly all actives have a fitted effect of over 65% in size
Summary of the method: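 Human CYP3A4 dealkylates Luciferin-PPXE to luciferin, which luciferase detection converts to light. Substrate was at its KM (25uM), buffer 200mM KPO4, reaction 60 min at RT.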

[13] = biological target: Cytochrome P450 2D6 (Homo sapiens) (UniProt P10635); experiment: qHTS Assay for Inhibitors and Substrates of Cytochrome P450 2D6 (AID 891);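 further: luciferin methyl ether substrate demethylated by CYP2D6 with NADPH regeneration; on the % scale 0 is the no-effect control and ±100 the full control effect; nearly all actives have a fitted effect of over 60% in size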
Summary of the method: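 Luminescent read-out of luciferin formed by 5 nM human CYP2D6 demethylating 30 uM Luciferin-ME EGE (Km level) over 60 min at room temperature after NADPH regeneration addition. Data normalized to full inhibition by 1.43 uM quinidine.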

[14] = biological target: Cytochrome P450 2C19 (Homo sapiens) (UniProt P33261); experiment: qHTS Assay for Inhibitors and Substrates of Cytochrome P450 2C19 (AID 899); further: on the % scale 0 is the no-effect control and ±100 the full control effect; nearly all actives have a fitted effect of over 60% in size
Summary of the method: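 Human CYP2C19 (5nM) with Luciferin-H EGE at 10uM (its KM) in 50mM KPO4 was preincubated with compound for 10 min at 37C. NADPH regeneration started a 60 min 37C reaction. Luciferin was read by luminescence, normalized to 57uM ketoconazole.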

[15] = biological target: Cytochrome P450 3A4 (Homo sapiens) (UniProt P08684); experiment: qHTS Assay for Inhibitors and Substrates of Cytochrome P450 3A4 (AID 884); further: on the % scale 0 is the no-effect control and ±100 the full control effect; nearly all actives have a fitted effect of over 50% in size
Summary of the method: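 Luminescent readout of luciferin produced by CYP3A4 (20 nM) dealkylation of Luciferin-PPXE, 25 uM (its KM). NADPH-driven reaction ran 60 min at RT after 10 min compound preincubation; data scaled to 57 uM ketoconazole as 100% inhibition.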

[16] = qHTS Assay for Identification of Small Molecule Antagonists for NFkB Signaling Pathway (AID 895; active means well fitted inhibition curve with a large enough effect in the signal ratio, with a control signal flat, not every such curve was filed as active; the % refers to the signal ratio; further: potency means the concentration at half of the fitted maximal effect)
Summary of the method: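 NFkB-bla ME-180 cervical carcinoma cells with beta-lactamase reporter under NFkB response element; compounds added, then TNF alpha at 10 pM final (EC50), 5 h at 37 C. LiveBLAzer substrate 2 h, room temperature; emission 460/530 nm at 405 nm excitation.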

[17] = qHTS Assay for Identification of Small Molecule Agonists for Thrombopoietin (TPO) Signaling Pathway (AID 917); further: on the % scale 0 is the no-effect control and ±100 the full control effect
Summary of the method: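 First, Ba/F3 cells with human TPO receptor were held overnight without IL-3. Next, compounds and TPO (26 pM final) were added. After 24 hrs at 37 C, luciferase detection reagent was added and luminescence measured following 10 min at room temperature.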

[18] = biological target: Muscarinic acetylcholine receptor M1 (Rattus norvegicus) (UniProt P08482); experiment: qHTS Assay for Antagonists of Acetylcholine Muscarinic M1 Receptor: Kinetic Measurement of Intracellular Calcium Response (AID 943);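 further: Fluo-4 calcium signal as peak divided by basal fluorescence over 4 min; nearly all actives have a fitted effect of over 75% in size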
Summary of the method: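 Quantitative HTS in CHO-M1 (rat receptor) cells: 10 min compound exposure ahead of 100 nM carbachol, Fluo-4 fluorescence followed 4 min, value expressed as peak-to-basal ratio.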

[19] = qHTS Assay for Identification of Small Molecule Agonists for Hypoxia Response Element Signaling Pathway (AID 914; active means well fitted activation curve with a large enough effect in the signal ratio, with a control signal flat, not every such curve was filed as active; the % refers to the signal ratio; further: % of control where 0% means no effect); conditions: ME-180 (cervical carcinoma) HRE-bla reporter, beta-lactamase ratio, CoCl2, 17 h; stronger effect = higher value
Summary of the method: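 Compounds in a titration series were added to ME-180 reporter cells alongside an EC50 level of CoCl2. After 17 hours, beta-lactamase activity was read as the 460nm/530nm emission ratio of CCF4, giving AC50 values.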

[20] = qHTS Assay for Identification of Small Molecule Agonists for NFkB Signaling Pathway (AID 928; calls by dose curve); conditions: NFkB beta-lactamase reporter cells, blue/green ratio
Summary of the method: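 Activators were sought with TNF alpha co-added at 10 pM final (its EC50) to beta-lactamase reporter cells. Cells were plated in OPTI MEM with 0.5% FBS and exposed for 5 hrs at 37 C. The FRET substrate ratio was read at 460 and 530 nm.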

Muscarinic acetylcholine receptor M1 (Rattus norvegicus), sequence (P08482 whole entry, looked up): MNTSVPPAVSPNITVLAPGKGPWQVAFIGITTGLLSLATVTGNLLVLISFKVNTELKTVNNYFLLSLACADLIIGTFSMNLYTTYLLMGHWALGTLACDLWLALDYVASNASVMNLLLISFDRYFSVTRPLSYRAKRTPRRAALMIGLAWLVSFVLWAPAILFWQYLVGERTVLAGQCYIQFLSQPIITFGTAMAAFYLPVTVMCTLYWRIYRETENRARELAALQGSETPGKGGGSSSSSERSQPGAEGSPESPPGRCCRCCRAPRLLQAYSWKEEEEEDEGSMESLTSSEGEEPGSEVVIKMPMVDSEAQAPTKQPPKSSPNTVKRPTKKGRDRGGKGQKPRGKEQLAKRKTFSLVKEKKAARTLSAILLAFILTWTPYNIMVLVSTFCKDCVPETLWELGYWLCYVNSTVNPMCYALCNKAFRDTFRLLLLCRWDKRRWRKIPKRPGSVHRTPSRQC
Pyruvate kinase (Leishmania mexicana), sequence (Q27686 2-499 E452W): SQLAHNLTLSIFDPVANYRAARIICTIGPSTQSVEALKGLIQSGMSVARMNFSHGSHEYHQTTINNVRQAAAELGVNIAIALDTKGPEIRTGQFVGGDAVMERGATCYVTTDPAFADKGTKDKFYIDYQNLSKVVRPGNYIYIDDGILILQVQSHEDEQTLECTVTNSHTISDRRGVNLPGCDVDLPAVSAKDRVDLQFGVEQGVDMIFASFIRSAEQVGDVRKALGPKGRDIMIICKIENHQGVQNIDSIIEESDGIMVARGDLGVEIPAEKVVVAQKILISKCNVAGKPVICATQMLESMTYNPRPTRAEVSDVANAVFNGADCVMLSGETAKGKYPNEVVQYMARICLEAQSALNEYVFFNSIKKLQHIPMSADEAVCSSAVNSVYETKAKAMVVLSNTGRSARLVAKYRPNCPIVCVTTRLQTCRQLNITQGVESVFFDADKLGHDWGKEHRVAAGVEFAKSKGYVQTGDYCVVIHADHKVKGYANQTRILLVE
Cytochrome P450 2C19 (Homo sapiens), sequence (P33261 whole entry, looked up): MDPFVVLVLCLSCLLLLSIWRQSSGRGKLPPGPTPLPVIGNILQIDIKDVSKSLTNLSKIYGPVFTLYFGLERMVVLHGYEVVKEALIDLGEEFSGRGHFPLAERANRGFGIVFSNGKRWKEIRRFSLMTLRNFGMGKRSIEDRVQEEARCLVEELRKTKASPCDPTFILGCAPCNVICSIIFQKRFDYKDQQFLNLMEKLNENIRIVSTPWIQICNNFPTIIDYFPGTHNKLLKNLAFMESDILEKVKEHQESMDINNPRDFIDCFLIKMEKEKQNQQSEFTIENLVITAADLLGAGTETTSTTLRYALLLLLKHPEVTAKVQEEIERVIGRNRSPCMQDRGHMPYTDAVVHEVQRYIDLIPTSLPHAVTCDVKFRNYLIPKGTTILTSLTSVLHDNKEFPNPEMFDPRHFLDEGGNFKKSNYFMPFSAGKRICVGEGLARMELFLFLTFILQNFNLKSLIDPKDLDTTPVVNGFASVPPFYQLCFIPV
Guanine nucleotide-binding protein G(i) subunit alpha-1 (Homo sapiens), sequence (P63096 whole entry, looked up): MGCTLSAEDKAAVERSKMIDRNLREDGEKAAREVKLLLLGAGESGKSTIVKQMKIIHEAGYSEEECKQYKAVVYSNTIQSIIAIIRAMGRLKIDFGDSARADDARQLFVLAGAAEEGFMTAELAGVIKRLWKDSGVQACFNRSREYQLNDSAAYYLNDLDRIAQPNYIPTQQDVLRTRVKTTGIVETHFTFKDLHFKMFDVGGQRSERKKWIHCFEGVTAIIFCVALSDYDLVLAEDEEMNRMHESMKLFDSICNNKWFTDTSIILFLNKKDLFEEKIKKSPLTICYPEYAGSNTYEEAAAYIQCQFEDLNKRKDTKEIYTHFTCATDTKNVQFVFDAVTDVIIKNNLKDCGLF
Cytochrome P450 2C9 (Homo sapiens), sequence (P11712 whole entry, looked up): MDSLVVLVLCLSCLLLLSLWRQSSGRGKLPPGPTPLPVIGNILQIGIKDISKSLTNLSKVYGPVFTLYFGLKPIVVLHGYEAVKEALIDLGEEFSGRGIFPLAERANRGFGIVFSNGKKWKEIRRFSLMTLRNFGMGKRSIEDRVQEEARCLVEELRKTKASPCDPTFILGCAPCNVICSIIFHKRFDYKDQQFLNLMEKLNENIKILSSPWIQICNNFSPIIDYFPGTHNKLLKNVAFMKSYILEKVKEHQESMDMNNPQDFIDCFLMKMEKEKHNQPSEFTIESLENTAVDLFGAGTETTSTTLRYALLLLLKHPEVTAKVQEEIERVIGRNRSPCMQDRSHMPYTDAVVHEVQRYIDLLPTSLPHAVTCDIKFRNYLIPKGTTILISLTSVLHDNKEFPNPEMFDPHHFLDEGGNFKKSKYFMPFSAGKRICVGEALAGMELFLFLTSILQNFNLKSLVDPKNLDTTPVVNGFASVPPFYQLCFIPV
Cytochrome P450 2D6 (Homo sapiens), sequence (P10635 whole entry, looked up): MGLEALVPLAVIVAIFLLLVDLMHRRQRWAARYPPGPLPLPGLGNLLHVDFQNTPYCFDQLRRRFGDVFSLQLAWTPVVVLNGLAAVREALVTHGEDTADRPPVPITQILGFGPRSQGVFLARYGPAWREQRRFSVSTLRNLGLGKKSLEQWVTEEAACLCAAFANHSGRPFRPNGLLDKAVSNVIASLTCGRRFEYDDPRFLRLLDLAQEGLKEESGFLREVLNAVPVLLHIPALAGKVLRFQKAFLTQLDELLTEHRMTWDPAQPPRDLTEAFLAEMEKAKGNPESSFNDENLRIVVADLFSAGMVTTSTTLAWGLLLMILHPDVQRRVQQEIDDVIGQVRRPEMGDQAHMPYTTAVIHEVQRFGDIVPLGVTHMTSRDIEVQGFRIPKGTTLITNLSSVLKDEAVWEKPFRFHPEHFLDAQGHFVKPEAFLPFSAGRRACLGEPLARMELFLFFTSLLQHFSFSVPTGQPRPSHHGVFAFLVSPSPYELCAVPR
Cytochrome P450 3A4 (Homo sapiens), sequence (P08684 whole entry, looked up): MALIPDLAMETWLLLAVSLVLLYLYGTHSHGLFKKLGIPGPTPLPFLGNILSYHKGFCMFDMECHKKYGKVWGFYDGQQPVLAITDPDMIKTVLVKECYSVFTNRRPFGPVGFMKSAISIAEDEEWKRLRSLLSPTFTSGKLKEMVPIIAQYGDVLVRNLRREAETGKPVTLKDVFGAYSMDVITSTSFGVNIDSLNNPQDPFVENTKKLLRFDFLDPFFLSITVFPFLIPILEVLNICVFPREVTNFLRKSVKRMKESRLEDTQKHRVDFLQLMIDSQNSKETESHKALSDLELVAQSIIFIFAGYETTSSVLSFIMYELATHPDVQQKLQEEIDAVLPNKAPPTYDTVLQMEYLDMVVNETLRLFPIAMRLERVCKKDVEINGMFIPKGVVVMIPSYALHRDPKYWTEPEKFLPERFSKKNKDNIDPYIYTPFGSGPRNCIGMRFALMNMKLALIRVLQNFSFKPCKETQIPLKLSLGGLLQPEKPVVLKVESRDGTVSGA

CC/C(=C(\c1ccccc1)c1ccc(OCCN(C)C)cc1)c1ccccc1
active: caspase-3 activation [1] 147% | Potency [5] 10 µM
inactive: outcome [2] | outcome [3] | outcome [4] | outcome [6] | Potency [7]

CCn1cc(C(=O)O)c(=O)c2ccc(C)nc21
inactive: Potency [1] | Potency [8] | outcome [2] | Potency [9] | outcome [4] | Potency [10] | outcome [6]

O=c1c(-c2ccc(O)cc2)coc2cc(O)ccc12
inactive: Potency [1] | Potency [8] | outcome [2] | Potency [9] | outcome [3] | outcome [12] | Potency [13] | Potency [14] | outcome [4] | Potency [10] | outcome [6]
inactive and 6.31 µM (active): Potency [11]

CC(=O)c1ccc(S(=O)(=O)NC(=O)NC2CCCCC2)cc1
inactive: Potency [1] | Potency [8] | outcome [2] | Potency [9] | outcome [3] | Potency [11] | Potency [15] | Potency [13] | Potency [16] | Potency [14] | Potency [17] | Potency [10] | outcome [18] | Potency [7]

CN(C)CCC(c1ccccc1)c1ccccn1 (centres undefined)
inactive: Potency [1] | Potency [8] | outcome [2] | Potency [9] | Potency [15] | outcome [4] | Potency [10] | outcome [6]

CCCNC(=O)NS(=O)(=O)c1ccc(Cl)cc1
active: Potency [20] 447 nM
inactive: Potency [1] | Potency [8] | outcome [2] | Potency [9] | outcome [3] | Potency [11] | Potency [15] | outcome [12] | Potency [13] | Potency [14] | outcome [4] | activation [19] -1.93% and -16.9% and -21.4% | Potency [17] | Potency [10] | outcome [6] | Potency [7]

CCN1CCC[C@H]1CNC(=O)c1cc(S(N)(=O)=O)ccc1OC
inactive: outcome [3] | Potency [15] | Potency [14] | Potency [17] | Potency [7]

O=C1NC(=O)C(c2ccccc2)(c2ccccc2)N1
inactive: Potency [1] | Potency [8] | outcome [2] | Potency [9] | outcome [3] | Potency [15] | outcome [4] | Potency [17] | Potency [10] | outcome [6] | Potency [7]

CCCCC1C(=O)N(c2ccccc2)N(c2ccccc2)C1=O
inactive: Potency [1] | Potency [8] | outcome [2] | Potency [9] | outcome [3] | Potency [13] | Potency [14] | outcome [4] | activation [19] -18.4% and -5.39% | Potency [17] | Potency [10] | outcome [6] | Potency [7]

CCN(CC)CCOC(=O)c1ccc(N)cc1
inactive: outcome [3] | Potency [15] | Potency [16] | outcome [4] | Potency [17] | outcome [6] | Potency [7]

CC(=O)O[C@]1(C(C)=O)CC[C@H]2[C@@H]3C=C(Cl)C4=CC(=O)[C@@H]5C[C@@H]5[C@]4(C)[C@H]3CC[C@@]21C
inactive: Potency [1] | Potency [8] | outcome [2] | Potency [9] | Potency [15] | Potency [10]

O=C1NCC2(CCN(CCc3ccccc3)CC2)O1
inactive: outcome [3] | Potency [15] | outcome [4] | Potency [17] | outcome [6] | Potency [7]

NCCS
inactive: outcome [3] | Potency [15] | Potency [16] | outcome [4] | Potency [17] | outcome [6] | outcome [18] | Potency [7]

O=C(O)Cc1cccc2ccccc12
inactive: Potency [1] | Potency [8] | outcome [2] | Potency [9] | Potency [15] | Potency [10]

CC1=C(/C=C/C(C)=C/C=C/C(C)=C/C(=O)Nc2ccc(O)cc2)C(C)(C)CCC1
inactive: outcome [2] | outcome [3] | outcome [18] | Potency [7]
active: Potency [1] 31.6 µM | Potency [8] 31.6 µM | Potency [9] 31.6 µM | Potency [16] 6.31 µM | Potency [5] 10 µM | Potency [10] 39.8 µM

CC(=O)CCCCn1c(=O)c2c(ncn2C)n(C)c1=O
inactive: outcome [3] | Potency [11] | Potency [15] | Potency [13] | Potency [14] | outcome [4] | Potency [17] | outcome [6] | Potency [7]

CCN(CC)C(=O)c1ccc(O)c(OC)c1
inactive: outcome [3] | Potency [11] | Potency [15] | Potency [13] | Potency [14] | Potency [17] | outcome [18] | Potency [7]
